Source: publication PMC7862700, “An all-to-all approach to the identification of sequence-specific readers for epigenetic DNA modifications on cytosine”

Columns and labels:
Experiment in all cases: DAPPL (digital affinity profiling via proximity ligation, sequencing); 10 mM Tris-HCl pH 7.5, 50 mM NaCl, 1 mM DTT, 4% glycerol, room temperature, 30 min; GST-TFs on glutathione beads, 16-mer random dsDNA library, 0.1% formaldehyde crosslink after washing; high values mean tight binding
FEV = target: T1, FEV (Homo sapiens, UniProt Q99581 1-238); conditions: protein: recombinant; tags: N-terminal GST; dsDNA, one strand shown
T1 sequence: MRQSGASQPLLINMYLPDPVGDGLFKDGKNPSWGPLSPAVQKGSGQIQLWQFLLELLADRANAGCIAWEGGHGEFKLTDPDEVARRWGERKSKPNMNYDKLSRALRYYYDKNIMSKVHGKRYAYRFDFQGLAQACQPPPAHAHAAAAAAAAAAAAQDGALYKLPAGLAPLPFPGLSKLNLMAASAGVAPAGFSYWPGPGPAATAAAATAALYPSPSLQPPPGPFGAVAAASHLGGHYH
In short: (§1)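 Human transcription factors carrying a GST fusion were produced in yeast, bound to glutathione beads, tagged with DNA barcodes and pooled together with a tag-only sample. Each pool was held with 200 nmole of a random double-stranded 16-mer DNA library in Tris/NaCl/DTT/glycerol buffer for 30 min at room temperature, then washed, crosslinked in 0.1% formaldehyde, proximity-ligated with BsaI/T4 ligase (1 h, 37 °C), PCR-amplified and sequenced on an Illumina NextSeq500. Binding signal is the read frequency of each hexamer for a given factor divided by its frequency in the tag-only sample.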

ETV5 = ETV5 (Homo sapiens, UniProt P41161 1-510); conditions: protein: recombinant; tags: N-terminal GST; dsDNA, one strand shown
Sequence of ETV5 (P41161 whole entry): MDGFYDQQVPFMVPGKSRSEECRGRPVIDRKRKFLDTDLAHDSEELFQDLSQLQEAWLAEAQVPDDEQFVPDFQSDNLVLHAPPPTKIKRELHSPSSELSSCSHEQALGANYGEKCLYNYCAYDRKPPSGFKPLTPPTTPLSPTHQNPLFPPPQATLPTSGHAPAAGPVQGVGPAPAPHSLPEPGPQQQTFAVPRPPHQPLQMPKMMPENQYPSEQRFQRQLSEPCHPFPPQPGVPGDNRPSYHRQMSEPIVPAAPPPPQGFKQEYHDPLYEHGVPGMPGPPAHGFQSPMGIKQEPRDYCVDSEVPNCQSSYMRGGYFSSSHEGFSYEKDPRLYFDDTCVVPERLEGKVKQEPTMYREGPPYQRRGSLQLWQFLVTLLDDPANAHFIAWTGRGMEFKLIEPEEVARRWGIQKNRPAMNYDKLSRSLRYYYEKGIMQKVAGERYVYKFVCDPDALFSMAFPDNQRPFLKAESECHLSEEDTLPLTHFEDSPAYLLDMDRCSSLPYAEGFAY
In short: as §1

HSF1 = HSF1 (Homo sapiens, UniProt Q00613 1-529); conditions: protein: recombinant; tags: N-terminal GST; chain copies: 3; dsDNA, one strand shown
Sequence of HSF1 (Q00613 whole entry): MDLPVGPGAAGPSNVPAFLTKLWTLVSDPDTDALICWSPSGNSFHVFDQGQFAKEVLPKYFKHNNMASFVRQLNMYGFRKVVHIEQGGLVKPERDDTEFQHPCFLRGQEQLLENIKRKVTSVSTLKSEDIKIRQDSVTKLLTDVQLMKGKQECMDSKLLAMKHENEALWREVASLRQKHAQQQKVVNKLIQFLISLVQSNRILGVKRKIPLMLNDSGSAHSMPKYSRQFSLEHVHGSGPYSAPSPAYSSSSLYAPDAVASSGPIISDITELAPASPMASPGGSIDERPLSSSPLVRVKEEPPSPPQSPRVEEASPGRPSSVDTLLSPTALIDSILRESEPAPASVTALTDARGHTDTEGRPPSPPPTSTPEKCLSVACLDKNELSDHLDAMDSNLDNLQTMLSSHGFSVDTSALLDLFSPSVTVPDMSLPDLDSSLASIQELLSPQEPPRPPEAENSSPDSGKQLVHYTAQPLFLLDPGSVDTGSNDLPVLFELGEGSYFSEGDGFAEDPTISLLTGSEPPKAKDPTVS
In short: as §1

SPIC = target: T2, SPIC (Homo sapiens, UniProt Q8N5J4 1-248); conditions: protein: recombinant; tags: N-terminal GST; dsDNA, one strand shown
T2 sequence: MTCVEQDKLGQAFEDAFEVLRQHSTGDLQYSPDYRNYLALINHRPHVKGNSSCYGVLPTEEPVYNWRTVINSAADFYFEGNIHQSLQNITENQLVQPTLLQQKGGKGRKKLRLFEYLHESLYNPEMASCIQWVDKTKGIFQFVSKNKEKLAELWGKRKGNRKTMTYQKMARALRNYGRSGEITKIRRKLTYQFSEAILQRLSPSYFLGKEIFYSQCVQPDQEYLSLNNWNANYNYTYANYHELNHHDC
In short: as §1

ELF4 = ELF4 (Homo sapiens, UniProt Q99607 1-663); conditions: protein: recombinant; tags: N-terminal GST; dsDNA, one strand shown
Sequence of ELF4 (Q99607 whole entry): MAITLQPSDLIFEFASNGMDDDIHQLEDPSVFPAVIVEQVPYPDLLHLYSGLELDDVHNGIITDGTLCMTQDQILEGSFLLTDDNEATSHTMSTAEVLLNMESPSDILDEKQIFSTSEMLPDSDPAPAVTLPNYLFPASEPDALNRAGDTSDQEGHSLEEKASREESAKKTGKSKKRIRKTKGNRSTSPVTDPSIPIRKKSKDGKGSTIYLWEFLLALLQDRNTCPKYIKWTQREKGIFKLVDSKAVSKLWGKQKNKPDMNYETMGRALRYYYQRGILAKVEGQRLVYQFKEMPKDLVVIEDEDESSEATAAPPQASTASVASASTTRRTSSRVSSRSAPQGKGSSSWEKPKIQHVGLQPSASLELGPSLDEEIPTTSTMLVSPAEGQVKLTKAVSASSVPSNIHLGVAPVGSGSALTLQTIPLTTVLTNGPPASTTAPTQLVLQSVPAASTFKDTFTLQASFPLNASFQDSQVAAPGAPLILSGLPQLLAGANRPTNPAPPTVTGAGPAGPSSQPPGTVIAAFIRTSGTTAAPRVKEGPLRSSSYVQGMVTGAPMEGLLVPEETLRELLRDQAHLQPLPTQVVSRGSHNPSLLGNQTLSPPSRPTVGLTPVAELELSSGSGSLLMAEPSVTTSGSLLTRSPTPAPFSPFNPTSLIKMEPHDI
In short: as §1

ELK4 = target: T3, ELK4 (Homo sapiens, UniProt P28324-2 1-405); conditions: protein: recombinant; tags: N-terminal GST; dsDNA, one strand shown
T3 sequence: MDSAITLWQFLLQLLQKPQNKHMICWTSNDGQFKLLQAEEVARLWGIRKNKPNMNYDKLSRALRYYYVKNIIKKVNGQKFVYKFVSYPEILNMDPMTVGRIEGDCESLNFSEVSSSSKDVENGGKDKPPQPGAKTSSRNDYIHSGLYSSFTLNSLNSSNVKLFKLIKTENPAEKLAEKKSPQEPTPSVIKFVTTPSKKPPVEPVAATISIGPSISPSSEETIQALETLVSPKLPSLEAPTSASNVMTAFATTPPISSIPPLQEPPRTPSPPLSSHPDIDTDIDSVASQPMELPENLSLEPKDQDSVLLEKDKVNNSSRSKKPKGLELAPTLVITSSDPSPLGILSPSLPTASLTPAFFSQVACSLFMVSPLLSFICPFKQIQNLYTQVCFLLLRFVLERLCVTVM
In short: as §1

ETV2 = target: T4, ETV2 (Homo sapiens, UniProt O00321 1-342); conditions: protein: recombinant; tags: N-terminal GST; dsDNA, one strand shown
T4 sequence: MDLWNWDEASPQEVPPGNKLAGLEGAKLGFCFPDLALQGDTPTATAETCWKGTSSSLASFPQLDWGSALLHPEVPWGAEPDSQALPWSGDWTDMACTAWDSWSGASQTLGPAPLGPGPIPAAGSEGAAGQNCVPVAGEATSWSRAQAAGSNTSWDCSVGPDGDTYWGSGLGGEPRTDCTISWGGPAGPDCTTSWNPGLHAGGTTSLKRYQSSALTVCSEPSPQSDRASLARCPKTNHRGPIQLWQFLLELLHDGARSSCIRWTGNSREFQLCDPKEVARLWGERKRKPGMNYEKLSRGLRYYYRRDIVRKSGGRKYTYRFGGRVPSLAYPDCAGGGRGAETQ
In short: as §1

ELF3 = target: T5, ELF3 (Homo sapiens, UniProt P78545 1-371); conditions: protein: recombinant; tags: N-terminal GST; dsDNA, one strand shown
T5 sequence: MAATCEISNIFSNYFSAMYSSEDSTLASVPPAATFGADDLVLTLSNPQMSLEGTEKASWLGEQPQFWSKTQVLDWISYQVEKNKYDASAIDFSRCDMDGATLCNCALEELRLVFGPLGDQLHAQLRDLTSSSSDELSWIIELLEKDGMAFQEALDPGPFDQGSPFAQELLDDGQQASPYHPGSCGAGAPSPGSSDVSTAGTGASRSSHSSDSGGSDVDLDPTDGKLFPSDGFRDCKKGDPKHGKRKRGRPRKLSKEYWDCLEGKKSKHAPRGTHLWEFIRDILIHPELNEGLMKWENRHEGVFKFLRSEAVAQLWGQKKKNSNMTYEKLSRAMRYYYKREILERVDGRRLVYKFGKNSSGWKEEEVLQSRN
In short: as §1

CRX = CRX (Homo sapiens, UniProt O43186 1-299); conditions: protein: recombinant; tags: N-terminal GST; dsDNA, one strand shown
Sequence of CRX (O43186 whole entry): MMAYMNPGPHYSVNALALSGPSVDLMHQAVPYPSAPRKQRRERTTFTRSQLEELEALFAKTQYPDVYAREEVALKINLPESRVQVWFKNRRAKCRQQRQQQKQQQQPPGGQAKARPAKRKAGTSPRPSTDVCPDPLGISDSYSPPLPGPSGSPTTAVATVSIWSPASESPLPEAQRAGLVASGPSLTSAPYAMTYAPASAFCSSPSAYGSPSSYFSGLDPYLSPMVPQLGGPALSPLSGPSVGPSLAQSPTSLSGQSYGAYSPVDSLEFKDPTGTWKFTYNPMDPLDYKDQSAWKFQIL
In short: as §1

ETV1 = ETV1 (Homo sapiens, UniProt P50549 1-477); conditions: protein: recombinant; tags: N-terminal GST; dsDNA, one strand shown
Sequence of ETV1 (P50549 whole entry): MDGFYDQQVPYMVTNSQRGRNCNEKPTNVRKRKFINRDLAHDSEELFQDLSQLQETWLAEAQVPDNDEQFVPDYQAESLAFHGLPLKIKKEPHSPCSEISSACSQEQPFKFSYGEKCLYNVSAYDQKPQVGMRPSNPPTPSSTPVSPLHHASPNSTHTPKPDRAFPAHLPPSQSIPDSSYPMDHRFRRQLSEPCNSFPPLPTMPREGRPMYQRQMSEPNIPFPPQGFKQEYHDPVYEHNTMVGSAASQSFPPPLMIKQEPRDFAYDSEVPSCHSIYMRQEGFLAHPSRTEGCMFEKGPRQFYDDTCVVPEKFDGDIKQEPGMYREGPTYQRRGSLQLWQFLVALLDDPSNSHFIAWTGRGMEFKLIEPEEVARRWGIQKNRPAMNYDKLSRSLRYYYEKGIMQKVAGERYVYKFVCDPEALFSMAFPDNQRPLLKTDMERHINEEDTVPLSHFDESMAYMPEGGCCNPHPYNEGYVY
In short: as §1

With TTGATC the binding signal (FEV) was 1.17 fold enrichment (6-mer frequency, TF over GST control), the binding signal (ETV5) was 1.26 fold enrichment (6-mer frequency, TF over GST control) and the binding signal (HSF1) was 1.48 fold enrichment (6-mer frequency, TF over GST control). For the same sequence, the binding signal (SPIC) was 1.25 fold enrichment (6-mer frequency, TF over GST control), the binding signal (ELF4) was 1.14 fold enrichment (6-mer frequency, TF over GST control) and the binding signal (ELK4) was 1.14 fold enrichment (6-mer frequency, TF over GST control). For the same sequence, the binding signal (ETV2) was 1.09 fold enrichment (6-mer frequency, TF over GST control), the binding signal (ELF3) was 1.01 fold enrichment (6-mer frequency, TF over GST control) and the binding signal (CRX) was 1.71 fold enrichment (6-mer frequency, TF over GST control). For the same sequence, the binding signal (ETV1) was 1.15 fold enrichment (6-mer frequency, TF over GST control).
